Where “and” joins values, the source holds several entries; their conditions need not be identical. Equal entries are not always repeated. Values without a mark were called inactive. Inconclusive results are not listed. Calls of active or inactive are those of the source. Unless noted, calls come from the whole dose curve; as a rule, active = well fitted curve in the direction sought with a large enough effect; inconclusive = small, poorly fitted or top-dose-only effect, or another doubt; inactive = no such curve, though single readings can be large; an effect the other way counts as inactive or inconclusive.

Consider 35 molecules from PubChem BioAssay (NCATS).

Assay [1] concerns the target Retinoic acid receptor RXR-alpha (Homo sapiens) (UniProt P19793). The assay is described as follows: qHTS assay for small molecule antagonists of retinoid X receptor alpha signaling (AID 588546; active = well fitted inhibition curve with a large enough effect in the signal ratio, with a control signal flat, not every such curve was filed as active; the % refers to the signal ratio;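 note: cells stimulated with 9-cis-retinoic acid as agonist; % is set by controls: 0 for no effect and ±100 for the full control effect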). Conditions: HEK293T RXRa-UAS-bla, beta-lactamase ratio, antagonist mode. The gist of the method:
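Beta-lactamase reporter inhibition, read as CCF4 fluorescence ratio (ex 405, em 460/530 nm) after 2 h at RT. HEK293T UAS-bla cells, 2500/well, were stimulated with 9-cis-RA at 500 or 100 nM final alongside test compound for 18 h at 37 C.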

The target in assay [2] is Thyroid hormone receptor beta (Homo sapiens) (UniProt P10828). Briefly: qHTS assay for small molecule antagonists of thyroid hormone receptor beta signaling (AID 588547; active = well fitted inhibition curve with a large enough effect in the signal ratio, with a control signal flat, not every such curve was filed as active; the % refers to the signal ratio;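 note: cells stimulated with 0.4 nM T3 agonist during compound exposure; % is set by controls: 0 for no effect and ±100 for the full control effect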). Conditions: TR-UAS-bla HEK293, beta-lactamase ratio, antagonist mode, 18 h. The method in brief: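 TR-UAS-bla GripTite HEK293 cells in 2% charcoal/dextran FBS medium; compounds 0.59 nM to 92 uM with T3 at 0.4nM final, 18 h at 37 C. Beta-lactamase read by CCF4 fluorescence (460/530 nm); Hill fits gave IC50 and efficacy.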
Sequence of Thyroid hormone receptor beta (Homo sapiens) (P10828 whole entry, looked up): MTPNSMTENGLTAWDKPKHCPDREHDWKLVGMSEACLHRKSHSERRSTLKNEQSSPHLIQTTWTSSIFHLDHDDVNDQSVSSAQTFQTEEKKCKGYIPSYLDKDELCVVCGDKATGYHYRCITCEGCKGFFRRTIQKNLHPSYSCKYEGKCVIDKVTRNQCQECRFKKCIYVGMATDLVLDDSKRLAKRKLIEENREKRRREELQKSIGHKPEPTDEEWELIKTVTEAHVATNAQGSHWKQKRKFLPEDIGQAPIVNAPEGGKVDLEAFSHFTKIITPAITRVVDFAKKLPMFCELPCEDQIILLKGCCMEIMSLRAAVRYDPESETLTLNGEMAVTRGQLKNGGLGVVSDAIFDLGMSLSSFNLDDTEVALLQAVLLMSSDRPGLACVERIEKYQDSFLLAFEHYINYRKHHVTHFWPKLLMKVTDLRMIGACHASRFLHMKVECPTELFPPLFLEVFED
On the technique in general: In qHTS, concentration-response curves come from the screen itself.

The target in assay [3] is Voltage-gated inwardly rectifying potassium channel KCNH2 (Homo sapiens) (UniProt Q12809). The assay is described as follows: qHTS Assay for Small Molecule Inhibitors of the Human hERG Channel Activity (AID 588834).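 Note: lower thallium flux fluorescence means stronger hERG block; nearly all actives have a fitted effect of over 50% in size.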 Note: potency is the fitted concentration of half-maximal effect. Conditions: U2OS BacMam hERG, FluxOR thallium flux fluorescence; series mostly up to 46.1 µM. The method in brief:
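Homogeneous FluxOR thallium flux assay using hERG-expressing U2OS cells (BacMam). Compound treatment about 10 minutes preceded stimulation; reduced fluorescence taken as channel block.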

Assay [4] concerns the target Luciferin 4-monooxygenase (Photinus pyralis) (UniProt P08659). The assay is described as follows: Biochemical firefly luciferase enzyme assay for NPC (AID 624030).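 Note: purified P. pyralis luciferase at 10 nM with luciferin and ATP substrate; 0% = DMSO and -100% = full luciferase inhibition by PTC124 control; nearly all actives have a fitted effect of over 70% in size.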 Conditions: purified P. pyralis luciferase, luminescence, 5 min; series mostly up to 58.6 µM. The method in brief: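 Purified P. pyralis luciferase at 10 nM in 50 mM Tris Acetate (final), luminescence read within 5 minutes of enzyme addition to compounds. Activity normalised to PTC124 versus DMSO; concentration-response curves classed by r2, magnitude and activity.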

Assay [5] has as its target Glutaminase kidney isoform, mitochondrial (Homo sapiens) (UniProt O94925). The assay is described as follows: qHTS for Inhibitors of Glutaminase (GLS): LOPAC Validation (AID 624146).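 Note: glutamate product detected by oxidase and peroxidase coupled Amplex red fluorescence gain; % is set by controls: 0 for no effect and ±100 for the full control effect; nearly all actives have a fitted effect of over 60% in size.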 The conditions noted are these: glutaminase enzyme activity inhibition; series mostly up to 46.1 µM. The gist of the method: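 hKGA in 45 mM KH2PO4 (pH 8.2), 0.02% Tween-20 with compound, then 1mM L-Glutamine (stock as added) plus glutamate oxidase/HRP/Amplex red coupling mix. Fluorescence read initially and after 30 min at RT; signal change reflects glutamate formation.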

Assay [6] deals with Glucagon-like peptide 1 receptor (Homo sapiens) (UniProt P43220). The assay is described as follows: qHTS of GLP-1 Receptor Agonists: LOPAC Validation (AID 624148).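 Note: 0% is about no effect; higher luminescence signal means agonism.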 Conditions: GLP-1R agonist cell assay; series mostly up to 46.1 µM. The gist of the method: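 HEK293 cells stably co-expressing GLP-1R and a cAMP-responsive luciferase reporter, plated 12 hours before compound, then incubated 4-6 hr at 37 deg C. Luminescence read 12 min after detection reagent.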
Sequence of Glucagon-like peptide 1 receptor (Homo sapiens) (P43220 whole entry, looked up): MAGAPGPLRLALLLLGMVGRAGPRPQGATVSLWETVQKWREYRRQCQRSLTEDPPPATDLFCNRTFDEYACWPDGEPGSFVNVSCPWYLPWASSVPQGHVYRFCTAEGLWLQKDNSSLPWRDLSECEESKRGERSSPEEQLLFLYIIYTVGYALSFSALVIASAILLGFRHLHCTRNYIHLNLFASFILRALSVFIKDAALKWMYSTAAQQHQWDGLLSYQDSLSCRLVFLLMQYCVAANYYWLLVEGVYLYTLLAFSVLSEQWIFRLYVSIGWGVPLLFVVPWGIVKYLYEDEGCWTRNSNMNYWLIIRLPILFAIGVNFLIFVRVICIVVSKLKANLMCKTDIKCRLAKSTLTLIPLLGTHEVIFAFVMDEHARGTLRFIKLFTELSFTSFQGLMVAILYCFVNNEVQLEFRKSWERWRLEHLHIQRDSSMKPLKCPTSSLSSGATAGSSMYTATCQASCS

Assay [7] in a line: qHTS of Nrf2 Activators: LOPAC Validation (AID 624149). Note: 0% is about no effect. The conditions noted are these: Nrf2/ARE reporter cell assay; series mostly up to 46.1 µM. The gist of the method:
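Following overnight seeding in 5% FBS OPTI-MEM, AREc32_Fluc cells receive compounds for a 24 hr incubation at 37 deg C with 5% CO2. Steady-Glo is added, and after 30 min at RT luminescence is recorded.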

The nature of assay [8]: S16 Schwann cell viability assay (CellTiter-Glo assay) (AID 624031). Note: nearly all actives have a fitted effect of over 70% in size. Note: potency is the fitted concentration of half-maximal effect. The conditions noted are these: S16 rat Schwann cells viability, 24 h; series mostly up to 57.5 µM. The method in brief: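 CellTiter-Glo ATP luminescence counter-screen in untransfected S16 rat Schwann cells, 24h compound exposure at 37 degree Celsius after overnight seeding (500-750 cells/well); response scaled between cell-free wells and DMSO (0% activity), curves classed by r2 and magnitude.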
On the technique in general: Cellular ATP, detected with luciferase, serves as a proxy for viable cell number.

Assay [9] can be described thus: S16 Schwann cell PMP22 intronic element beta-lactamase assay (AID 624044; calls by dose curve; note: nearly all actives have a fitted effect of over 15% in size; note: potency is the fitted concentration of half-maximal effect). Conditions: S16 rat Schwann cells, PMP22 element beta-lactamase FRET, 24 h; series mostly up to 38.3 µM. The gist of the method: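 Beta-lactamase reporter under a PMP22 intronic regulatory element in stable S16 rat Schwann cells; 24 h compound exposure. 460 nm blue signal normalized between DMSO (0%) and potassium clavulanate, with 535 nm FRET tracking viability; curves classed by r2 and response.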

Sequence of Glutaminase kidney isoform, mitochondrial (Homo sapiens) (O94925 whole entry, looked up, canonical isoform): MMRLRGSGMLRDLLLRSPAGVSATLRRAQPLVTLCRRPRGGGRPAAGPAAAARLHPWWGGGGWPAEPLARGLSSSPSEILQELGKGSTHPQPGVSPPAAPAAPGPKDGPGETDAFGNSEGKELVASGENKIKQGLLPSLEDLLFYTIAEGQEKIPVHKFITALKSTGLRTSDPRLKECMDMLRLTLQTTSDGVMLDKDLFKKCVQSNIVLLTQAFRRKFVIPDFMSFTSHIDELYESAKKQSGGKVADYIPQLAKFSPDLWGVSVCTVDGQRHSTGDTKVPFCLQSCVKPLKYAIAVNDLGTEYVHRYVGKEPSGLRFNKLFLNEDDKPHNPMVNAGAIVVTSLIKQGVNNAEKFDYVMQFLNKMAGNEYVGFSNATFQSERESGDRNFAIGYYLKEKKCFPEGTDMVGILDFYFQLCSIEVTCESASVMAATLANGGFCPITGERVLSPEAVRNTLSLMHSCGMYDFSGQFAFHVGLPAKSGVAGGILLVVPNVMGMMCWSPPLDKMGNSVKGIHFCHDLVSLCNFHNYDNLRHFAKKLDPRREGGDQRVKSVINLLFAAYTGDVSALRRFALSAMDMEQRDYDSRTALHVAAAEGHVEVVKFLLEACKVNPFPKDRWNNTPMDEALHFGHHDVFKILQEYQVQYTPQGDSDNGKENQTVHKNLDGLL
Sequence of Voltage-gated inwardly rectifying potassium channel KCNH2 (Homo sapiens) (Q12809 whole entry, looked up): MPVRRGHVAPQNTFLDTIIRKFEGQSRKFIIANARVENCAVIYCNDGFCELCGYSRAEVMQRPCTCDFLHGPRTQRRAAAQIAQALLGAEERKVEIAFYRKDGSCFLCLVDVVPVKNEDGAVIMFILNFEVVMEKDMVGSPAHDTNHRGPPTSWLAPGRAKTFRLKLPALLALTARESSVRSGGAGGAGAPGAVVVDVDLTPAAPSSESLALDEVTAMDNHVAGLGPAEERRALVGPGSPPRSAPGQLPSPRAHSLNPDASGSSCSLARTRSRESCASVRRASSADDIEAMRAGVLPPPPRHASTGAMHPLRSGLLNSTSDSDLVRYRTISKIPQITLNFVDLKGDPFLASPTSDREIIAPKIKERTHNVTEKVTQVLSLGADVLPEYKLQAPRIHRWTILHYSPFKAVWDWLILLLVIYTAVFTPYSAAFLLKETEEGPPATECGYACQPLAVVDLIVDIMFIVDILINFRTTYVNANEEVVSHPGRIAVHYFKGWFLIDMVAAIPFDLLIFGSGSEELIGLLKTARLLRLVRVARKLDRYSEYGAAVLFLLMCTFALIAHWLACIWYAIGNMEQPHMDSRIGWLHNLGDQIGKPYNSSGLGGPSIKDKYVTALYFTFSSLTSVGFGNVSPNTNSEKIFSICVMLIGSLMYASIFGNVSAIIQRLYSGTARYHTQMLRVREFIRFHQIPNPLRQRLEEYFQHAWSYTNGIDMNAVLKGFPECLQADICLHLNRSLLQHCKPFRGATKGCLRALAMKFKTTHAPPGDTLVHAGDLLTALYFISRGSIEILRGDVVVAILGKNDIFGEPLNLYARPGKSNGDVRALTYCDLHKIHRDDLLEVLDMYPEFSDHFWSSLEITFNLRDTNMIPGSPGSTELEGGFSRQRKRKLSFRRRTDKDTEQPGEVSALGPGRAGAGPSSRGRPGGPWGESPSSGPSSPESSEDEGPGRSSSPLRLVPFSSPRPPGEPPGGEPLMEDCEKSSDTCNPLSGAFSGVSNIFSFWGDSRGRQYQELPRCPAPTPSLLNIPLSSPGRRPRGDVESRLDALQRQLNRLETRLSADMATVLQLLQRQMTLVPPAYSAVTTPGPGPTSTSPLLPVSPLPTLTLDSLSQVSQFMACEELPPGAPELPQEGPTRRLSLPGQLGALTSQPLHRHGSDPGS
Sequence of Luciferin 4-monooxygenase (Photinus pyralis) (P08659 whole entry, looked up): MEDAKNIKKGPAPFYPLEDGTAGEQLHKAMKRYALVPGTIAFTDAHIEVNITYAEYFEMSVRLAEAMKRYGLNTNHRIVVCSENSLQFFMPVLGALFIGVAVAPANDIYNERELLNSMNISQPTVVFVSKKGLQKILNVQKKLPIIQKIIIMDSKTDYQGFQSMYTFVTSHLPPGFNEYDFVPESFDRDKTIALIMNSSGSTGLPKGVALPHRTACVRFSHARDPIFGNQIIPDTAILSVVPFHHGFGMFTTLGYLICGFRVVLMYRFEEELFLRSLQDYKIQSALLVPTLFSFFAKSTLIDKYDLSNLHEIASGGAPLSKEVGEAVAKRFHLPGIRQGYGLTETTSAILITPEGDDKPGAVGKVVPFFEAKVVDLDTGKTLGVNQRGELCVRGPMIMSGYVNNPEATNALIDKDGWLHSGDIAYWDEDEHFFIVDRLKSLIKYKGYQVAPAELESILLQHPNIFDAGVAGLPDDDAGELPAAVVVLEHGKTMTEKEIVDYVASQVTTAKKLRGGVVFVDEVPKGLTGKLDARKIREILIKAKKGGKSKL
Sequence of Retinoic acid receptor RXR-alpha (Homo sapiens) (P19793 whole entry, looked up): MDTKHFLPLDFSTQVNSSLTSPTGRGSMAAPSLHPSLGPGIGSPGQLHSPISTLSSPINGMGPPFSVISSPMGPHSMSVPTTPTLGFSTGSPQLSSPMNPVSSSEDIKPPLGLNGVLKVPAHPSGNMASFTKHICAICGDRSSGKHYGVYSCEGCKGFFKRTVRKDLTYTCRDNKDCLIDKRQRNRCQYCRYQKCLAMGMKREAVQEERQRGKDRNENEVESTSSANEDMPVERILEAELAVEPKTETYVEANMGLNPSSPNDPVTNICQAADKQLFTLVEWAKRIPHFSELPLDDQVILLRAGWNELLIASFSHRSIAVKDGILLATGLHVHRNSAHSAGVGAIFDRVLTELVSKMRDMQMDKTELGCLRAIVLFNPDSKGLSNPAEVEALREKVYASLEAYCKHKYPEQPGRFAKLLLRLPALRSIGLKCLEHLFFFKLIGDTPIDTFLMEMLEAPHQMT

On to `Nc1ccc(Cl)cc1N`, for which, in assay [1], the max response is -1.75% and 0.323%. Besides, the activity change % (negative = inhibition) in [2] was -20.8%. The Potency in assay [3] was 39.8 µM (active).
Take `O=[N+]([O-])c1c(Cl)c(Cl)cc(Cl)c1Cl`: the max response in [1] is 6.87%. For the same molecule, in assay [2], the activity change % (negative = inhibition) was -0.964%. The Potency entry in [3] and in assay [4] was “inactive” throughout.
As for `C=CCC1=C(C)C(OC(=O)C2C(C=C(C)C)C2(C)C)CC1=O` (stereo not drawn), the max response in assay [1] is -8.71% and -26.3%. The activity change % (negative = inhibition) in assay [2] is -24.8% and -17.8%.
As to `CC(C)(O)C(=O)Nc1ccc([N+](=O)[O-])c(C(F)(F)F)c1`, in [1], the max response was -2.4%. Also, the activity change % (negative = inhibition) in assay [2] is 23.5%. In [3], the Potency entry is “inactive”.
In the case of `Clc1cnc(Oc2ccc(Oc3ncc(Cl)cc3Cl)cc2)c(Cl)c1`, the max response in assay [1] is -16.8%. Besides, the Potency entry in [3] and in assay [5] was “inactive” each time. For the same molecule, the molecule was called inactive in assay [6] and in assay [7].
Consider `CC(C)(c1ccc(O)cc1)c1ccc(O)cc1`, for which the activity change % (negative = inhibition) in assay [2] was -3.91%. For the same molecule, the Potency entry in assay [3] is “inactive”.
`CN[C@@H](C)[C@H](O)c1ccccc1`: the Potency result in assay [3] was “inactive”.
As for `CCOP(=O)(NC(C)C)Oc1ccc(SC)c(C)c1` (stereo not drawn), in assay [1], the max response was -12.2% and -3.23%. Moreover, the Potency result in assay [3] and in assay [4] was “inactive” throughout.
`Nc1ccc(N=Nc2ccccc2)cc1`: the activity change % (negative = inhibition) in [2] was -2.63%.
Regarding `CCCCCCCCc1ccc(O)cc1`, in [1], the max response is -17.2%. For the same molecule, the Potency entry in assay [3] was “inactive”.
`Cc1cc(O)ccc1Cl`: the max response in assay [1] is -4.22%. For the same molecule, the activity change % (negative = inhibition) in assay [2] was 1.27%. The Potency entry in [3] and in assay [8] was “inactive” each time.
As to `C[N+](C)(C)CC(=O)O`, the Potency result in [3] was “inactive”.
As to `c1ccc2occc2c1`, the activity change % (negative = inhibition) in assay [2] is -0.0158% and 0.269%.
For `O=C(O)COc1ccccc1`, in assay [1], the max response was -9.5%. Moreover, the activity change % (negative = inhibition) in [2] was -9.48%. For the same molecule, the Potency result in [3] and in [8] was “inactive” each time.
Turning to `O=C1C(I)=CC(=C(c2cc(I)c(O)c(I)c2)c2ccccc2C(=O)O)C=C1I`, the Potency entry in assay [3] is “inactive”.
Consider `COC(=O)c1cncn1C(C)c1ccccc1` (stereo not drawn), for which the Potency result in assay [3], in [4], in assay [8] and in [9] was “inactive” in each case.
For the molecule `ClC1=C(Cl)[C@]2(Cl)[C@@H]3[C@@H]4C[C@@H]([C@H]5O[C@@H]45)[C@@H]3[C@@]1(Cl)C2(Cl)Cl`, the max response in assay [1] was -14.7%. In addition, the activity change % (negative = inhibition) in [2] is -14.5%. For the same molecule, the Potency result in assay [4] was “inactive”.
Regarding `O=[N+]([O-])c1ccc([As](=O)(O)O)cc1`, the Potency result in assay [3], in assay [4] and in assay [8] was “inactive” each time.
As to `O=[N+]([O-])c1c2ccccc2cc2ccccc12`, the activity change % (negative = inhibition) in [2] is 0.364%. Further, the Potency entry in [3] and in assay [4] was “inactive” each time.
On to `CCCCCCCCCCCCCCCC[N+](C)(C)C`, for which the max response in assay [1] is -2.56%. In assay [3], the Potency result is “inactive”.
For `O=C(O)c1cc(Oc2ccc(C(F)(F)F)cc2Cl)ccc1[N+](=O)[O-]`, the max response in assay [1] is -9.38%. Further, the activity change % (negative = inhibition) in [2] was -21.5%. The Potency entry in assay [4] is “inactive”.
Turning to `CC(=O)[O][Hg][c]1ccccc1`, the Potency in [3] was 14.1 µM (active) and 25.1 µM (active); in [8], 0.907 µM (active); in [9], 14.1 µM (active).
Take `CC[N+]1(CCOC(=O)C(O)(c2ccccc2)c2ccccc2)CCCCC1`: the Potency result in assay [3], in assay [8] and in assay [9] was “inactive” each time.
For the molecule `Brc1ccccc1-c1ccccc1`, the Potency in assay [3] was 28.2 µM (active).
For the molecule `CCCCCCCCCC(CC)c1ccc(S(=O)(=O)O)cc1` (stereo not drawn), in assay [1], the max response is 4.12% and -4.98%. Moreover, the activity change % (negative = inhibition) in [2] is 6.11% and -12%. Also, the Potency result in assay [3], in [4], in [8] and in assay [9] was “inactive” in each case.
For the molecule `O=S(=O)(O)C(F)(F)C(F)(F)C(F)(F)C(F)(F)F`, in [2], the activity change % (negative = inhibition) was -13.9%.
For the molecule `Cc1nc(-c2ccc(-c3ccc(C(=O)N4CCc5cc6c(cc54)C4(CCN(C)CC4)CO6)cc3)c(C)c2)no1`, the Potency in assay [3] is 7.94 µM (active).
Regarding `NC1=NC(=O)N2CC12` (stereo not drawn), the Potency entry in assay [3], in assay [8] and in [9] was “inactive” throughout.
As for `C1CCC(NC2CCCCC2)CC1`, the max response in assay [1] is 9.08% and 2.51% and 3.48%. Also, the activity change % (negative = inhibition) in assay [2] is -2.7% and -4.6% and 5.65%. Also, the Potency entry in assay [3] and in [8] was “inactive” in each case.
For `CC[C@@H]1C(=O)OC[C@@H]1Cc1cncn1C`, in assay [3], the Potency result was “inactive”.
Take `CS(=O)(=O)c1ccc(C(=O)C2C(=O)CCCC2=O)c([N+](=O)[O-])c1`: in assay [1], the max response was 0.528%. Also, the activity change % (negative = inhibition) in assay [2] was 9.38%. The Potency result in [4] was “inactive”.
With `CN1C2CCC1CC(OC(=O)c1cc(Cl)cc(Cl)c1)C2` (stereo not drawn), the Potency in assay [3] was 3.55 µM (active). The Potency result in [4], in [9] and in assay [5] was “inactive” throughout. Further, the molecule was classed as inactive in assay [6] and in [7].
As for `O=[N+]([O-])/N=C1\NCCN1Cc1ccc(Cl)nc1`, the max response in [1] was -0.806%. Moreover, in assay [3], the Potency result was “inactive”.
On to `Clc1ccc(C(c2ccc(Cl)cc2)n2cc[n+](CC(OCc3ccc(Cl)cc3Cl)c3ccc(Cl)cc3Cl)c2)cc1` (stereo not drawn), for which, in [3], the Potency was 11.2 µM (active).
As to `CC[C@@H](C(N)=O)N1CCCC1=O`, the Potency entry in assay [5] was “inactive”. Also, the call in [6] and in [7] was inactive.
